# Key:
# Assay in all cases: SPOT peptide array binding signal intensity (averaged, normalized) (arbitrary units (background-subtracted, floor 0; scale differs between SH3 domains)); higher = stronger binding of the SH3 domain to the peptide
# [1] = target: AgAbp1
# Outline: (§1)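 Binding signal is given in arbitrary units that differ between domains and is the normalized, background-subtracted spot intensity averaged across replicates. Each GST-SH3 fusion from one of four yeast species was made in E. coli BL21(DE3), purified on glutathione Sepharose and incubated at 10 μg/ml overnight at 4°C on cellulose-bound synthetic 15-mer peptides in which cysteines were replaced by serines. Detection used anti-GST antibody, an HRP anti-mouse secondary and luminol, followed by imaging and Genespotter quantification.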
# [2] = target: AgBbc1
# Outline: as §1
# [3] = target: AgBem1-D1
# Outline: as §1
# [4] = target: AgBzz1-D1
# Outline: as §1
# [5] = target: AgBzz1-D2
# Outline: as §1
# [6] = target: AgCyk3
# Outline: as §1
# [7] = target: AgFus1
# Outline: as §1
# [8] = target: AgHof1
# Outline: as §1
# [9] = target: AgHse1
# Outline: as §1
# [10] = target: AgLsb1
# Outline: as §1
# [11] = target: AgLsb4
# Outline: as §1
# [12] = target: AgMyo5
# Outline: as §1
# [13] = target: AgNbp2
# Outline: as §1
# [14] = target: AgRvs167
# Outline: as §1
# [15] = target: AgSho1
# Outline: as §1
# [16] = target: AgSla1-D1-D2
# Outline: as §1
# [17] = target: AgSla1-D3
# Outline: as §1
# [18] = target: CaAbp1-D1
# Outline: as §1
# [19] = target: CaAbp1-D2
# Outline: as §1
# [20] = target: CaBbc1
# Outline: as §1
# [21] = target: CaBem1-D1
# Outline: as §1
# [22] = target: CaBzz1-D1
# Outline: as §1
# [23] = target: CaBzz1-D2
# Outline: as §1
# [24] = target: CaCyk3
# Outline: as §1
# [25] = target: CaFus1
# Outline: as §1
# [26] = target: CaHof1
# Outline: as §1
# [27] = target: CaHse1
# Outline: as §1
# [28] = target: CaLsb1
# Outline: as §1
# [29] = target: CaLsb4
# Outline: as §1
# [30] = target: CaMyo5
# Outline: as §1
# [31] = target: CaNbp2
# Outline: as §1
# [32] = target: CaRvs167
# Outline: as §1
# [33] = target: CaRvs167-3
# Outline: as §1
# [34] = target: CaSho1
# Outline: as §1
# [35] = target: CaSla1-D1-D2
# Outline: as §1
# [36] = target: CaSla1-D3
# Outline: as §1
# [37] = target: ScAbp1
# Outline: as §1
# [38] = target: ScBbc1
# Outline: as §1
# [39] = target: ScBem1-D1
# Outline: as §1
# [40] = target: ScBzz1-D1
# Outline: as §1
# [41] = target: ScBzz1-D2
# Outline: as §1
# [42] = target: ScCyk3
# Outline: as §1
# [43] = target: ScFus1
# Outline: as §1
# [44] = target: ScHof1
# Outline: as §1
# [45] = target: ScHse1
# Outline: as §1
# [46] = target: ScLsb1
# Outline: as §1
# [47] = target: ScLsb2
# Outline: as §1
# [48] = target: ScLsb3
# Outline: as §1
# [49] = target: ScLsb4
# Outline: as §1
# [50] = target: ScMyo3
# Outline: as §1
# [51] = target: ScMyo5
# Outline: as §1
# [52] = target: ScNbp2
# Outline: as §1
# [53] = target: ScPex13
# Outline: as §1
# [54] = target: ScRvs167
# Outline: as §1
# [55] = target: ScSho1
# Outline: as §1
# [56] = target: ScSla1-D1-D2
# Outline: as §1
# [57] = target: ScSla1-D3
# Outline: as §1
# [58] = target: SpAbp1-D1
# Outline: as §1
# [59] = target: SpBbc1
# Outline: as §1
# [60] = target: SpBzz1-D1
# Outline: as §1
# [61] = target: SpBzz1-D2
# Outline: as §1
# [62] = target: SpCyk3
# Outline: as §1
# [63] = target: SpHof1
# Outline: as §1
# [64] = target: SpHof1-2
# Outline: as §1
# [65] = target: SpHof1-3
# Outline: as §1
# [66] = target: SpHse1
# Outline: as §1
# [67] = target: SpLsb1
# Outline: as §1
# [68] = target: SpLsb4
# Outline: as §1
# [69] = target: SpMyo1
# Outline: as §1
# [70] = target: SpNbp2
# Outline: as §1
# [71] = target: SpPex13
# Outline: as §1
# [72] = target: SpRvs167
# Outline: as §1
# [73] = target: SpSla1-D1-D2
# Outline: as §1
# [74] = target: SpSla1-D3
# Outline: as §1
binder,measurement,setting,value
GSKSGPPPRPKKPST,SPOT peptide array binding signal intensity,[1],94
same,SPOT peptide array binding signal intensity,[2],780
same,SPOT peptide array binding signal intensity,[3],66.5
same,SPOT peptide array binding signal intensity,[4],524
same,SPOT peptide array binding signal intensity,[5],102
same,SPOT peptide array binding signal intensity,[6],≤ 0
same,SPOT peptide array binding signal intensity,[7],23
same,SPOT peptide array binding signal intensity,[8],39.2
same,SPOT peptide array binding signal intensity,[9],≤ 0
same,SPOT peptide array binding signal intensity,[10],≤ 0
same,SPOT peptide array binding signal intensity,[11],≤ 0
same,SPOT peptide array binding signal intensity,[12],0.25
same,SPOT peptide array binding signal intensity,[13],37
same,SPOT peptide array binding signal intensity,[14],≤ 0
same,SPOT peptide array binding signal intensity,[15],20
same,SPOT peptide array binding signal intensity,[16],9
same,SPOT peptide array binding signal intensity,[17],7.5
same,SPOT peptide array binding signal intensity,[18],328
same,SPOT peptide array binding signal intensity,[19],189
same,SPOT peptide array binding signal intensity,[20],825
same,SPOT peptide array binding signal intensity,[21],13
same,SPOT peptide array binding signal intensity,[22],1530
same,SPOT peptide array binding signal intensity,[23],388
same,SPOT peptide array binding signal intensity,[24],36.5
same,SPOT peptide array binding signal intensity,[25],42
same,SPOT peptide array binding signal intensity,[26],1.5
same,SPOT peptide array binding signal intensity,[27],0.5
same,SPOT peptide array binding signal intensity,[28],0.5
same,SPOT peptide array binding signal intensity,[29],≤ 0
same,SPOT peptide array binding signal intensity,[30],0.5
same,SPOT peptide array binding signal intensity,[31],27
same,SPOT peptide array binding signal intensity,[32],≤ 0
same,SPOT peptide array binding signal intensity,[33],3.5
same,SPOT peptide array binding signal intensity,[34],29.5
same,SPOT peptide array binding signal intensity,[35],130
same,SPOT peptide array binding signal intensity,[36],230
same,SPOT peptide array binding signal intensity,[37],234
same,SPOT peptide array binding signal intensity,[38],97.8
same,SPOT peptide array binding signal intensity,[39],15
same,SPOT peptide array binding signal intensity,[40],48.5
same,SPOT peptide array binding signal intensity,[41],72
same,SPOT peptide array binding signal intensity,[42],1
same,SPOT peptide array binding signal intensity,[43],6.5
same,SPOT peptide array binding signal intensity,[44],1.75
same,SPOT peptide array binding signal intensity,[45],13
same,SPOT peptide array binding signal intensity,[46],2.5
same,SPOT peptide array binding signal intensity,[47],0.5
same,SPOT peptide array binding signal intensity,[48],1400
same,SPOT peptide array binding signal intensity,[49],5
same,SPOT peptide array binding signal intensity,[50],5.25
same,SPOT peptide array binding signal intensity,[51],≤ 0
same,SPOT peptide array binding signal intensity,[52],51
same,SPOT peptide array binding signal intensity,[53],133
same,SPOT peptide array binding signal intensity,[54],3.33
same,SPOT peptide array binding signal intensity,[55],41
same,SPOT peptide array binding signal intensity,[56],57.5
same,SPOT peptide array binding signal intensity,[57],28
same,SPOT peptide array binding signal intensity,[58],85
same,SPOT peptide array binding signal intensity,[59],5.5
same,SPOT peptide array binding signal intensity,[60],320
same,SPOT peptide array binding signal intensity,[61],2
same,SPOT peptide array binding signal intensity,[62],≤ 0
same,SPOT peptide array binding signal intensity,[63],1.5
same,SPOT peptide array binding signal intensity,[64],10.5
same,SPOT peptide array binding signal intensity,[65],25
same,SPOT peptide array binding signal intensity,[66],16.2
same,SPOT peptide array binding signal intensity,[67],12.5
same,SPOT peptide array binding signal intensity,[68],332
same,SPOT peptide array binding signal intensity,[69],8
same,SPOT peptide array binding signal intensity,[70],5
same,SPOT peptide array binding signal intensity,[71],7
same,SPOT peptide array binding signal intensity,[72],≤ 0
same,SPOT peptide array binding signal intensity,[73],5
same,SPOT peptide array binding signal intensity,[74],1

# — the supplement of paper PMC4466140
